Screens from PubChem.
A selection: hits, their analogues and other compounds. The true share with any hit is near 17%.
ClpP mod: qHTS Assay for Activators of ClpP; AID 651965, 2013; Potency, µM (doses to about 57.5 µM), inactives show at the highest dose activity change, negative = active; purified B. subtilis ClpP, FRET peptide cleavage, 20 min; hit rate 1.9% among 340,000; ATP-dependent Clp protease proteolytic subunit (Bacillus subtilis (strain 168)), P80244; active means well fitted falling curve with a large enough effect; inconclusive means small, poorly fitted or top-dose-only effect; inactive means no such curve, though single readings can be large or run the other way; further: the source files actives as falling curves though it sought activators and does not explain the sign; nearly all actives have a fitted effect of over 65% in size
Target sequence (P80244 whole entry, looked up): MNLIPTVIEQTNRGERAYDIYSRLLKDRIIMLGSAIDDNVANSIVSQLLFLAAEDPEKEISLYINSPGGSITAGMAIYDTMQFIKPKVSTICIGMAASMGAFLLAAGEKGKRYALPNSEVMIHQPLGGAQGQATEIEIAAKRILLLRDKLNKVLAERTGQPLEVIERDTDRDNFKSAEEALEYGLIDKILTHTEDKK
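ClpP 10 microg/mL final, pH 8 Tris/KCl buffer with BSA, glycerol, Tween-20; compound pinned in; FRET-FV substrate; RT 20 min; Ex320/Em430; ΔFRET vs ADEP 5.8 microM, DMSO, no enzyme.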
TDP1 inh: blocks human tyrosyl-DNA phosphodiesterase 1; Q9NUW8; recombinant TDP1, AlphaScreen DNA substrate cleavage; Potency, µM (doses to about 130 µM), for the others: at the top dose activity change, negative = inhibition, actives largely listed as inhibitors; hit rate 0.28% among 350,000; AID 485290; further: on the % scale 0 is the no-effect control and ±100 the full control effect; nearly all actives have a fitted effect of over 40% in size
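Compounds were preincubated with Tdp1 (1 nM final) for 15 min at room temperature before substrate (15 nM final) started a 5 min reaction; beads (10 ug/ml final) were then added for 10 min before AlphaScreen detection.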
TDP1 cell noCPT: qHTS for Inhibitors of human tyrosyl-DNA phosphodiesterase 1 (TDP1): qHTS in cells in absence of CPT. DT40 Tdp1-/- hTDP1 cells, no CPT, ATP luminescence, 48 h. Potency, µM (doses to about 46.2 µM), for inactives: at the highest dose activity change, negative = growth inhibition, most hits filed as inhibitors. hit rate 15% among 420,000; further: on the % scale 0 is the no-effect control and ±100 the full control effect; nearly all actives have a fitted effect of over 55% in size
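Cells were dispensed at 400 per well, compounds added by pin tool, plates incubated ≥48 hr at 37 °C, then CellTiter-Glo added for 30 min at room temperature before luminescence reading. Line: DT40 Tdp1-/- complemented with hTDP1; camptothecin omitted.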
DT40 TDP1 CPT: growth inhibition of DT40 Tdp1-/-;hTDP1 cells with camptothecin (screen for TDP1 inhibitors); chicken DT40 Tdp1-/-;hTDP1 cells + 20 nM CPT, ATP luminescence, 48 h; Potency, µM (doses to about 46.2 µM), for the others: top-dose activity change, negative = growth inhibition, most hits filed as inhibitors; hit rate 12% among 420,000; AID 686979; further: on the % scale 0 is the no-effect control and ±100 the full control effect; nearly all actives have a fitted effect of over 55% in size
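Chicken DT40 Tdp1-/- cells complemented with human TDP1, 400 cells/well, exposed to compounds plus 20 nM camptothecin for at least 48 h at 37 C; viability read as ATP content by CellTiter-Glo luminescence.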
ClpP inh valid: inhibits B. subtilis ClpP protease, hit validation | shares compounds with ClpP mod | purified B. subtilis ClpP, FRET-FV substrate cleavage, 20 min | hit rate 40% among 470 | Potency, µM (top dose mostly 57.5 µM), inactives show top-dose activity change, negative = inhibition, hits mostly inhibitors; further: on the % scale 0 is the no-effect control and ±100 the full control effect; nearly all actives have a fitted effect of over 70% in size
Active calls of the source: *; ? = inconclusive; / = not tested or not shown; [ ] = another dose, or the depositor's remark. Unless noted, the call rests on the fitted dose curve; in most records, active means well fitted curve in the direction sought with a large enough effect; inconclusive means small, poorly fitted or top-dose-only effect, or another doubt; inactive means no such curve, though single readings can be large; an effect the other way counts as inactive or inconclusive. Potency means the concentration at half of the fitted maximal effect.

SMILES	ClpP mod	TDP1 inh	TDP1 cell noCPT	DT40 TDP1 CPT	ClpP inh valid
CCC(C)NC(=O)Nc1ccc(Br)cc1 (centres undefined)	/	0%	?	?	/
COC(=O)Nc1ccc(S(=O)(=O)N2CCCC(C(=O)NC3CCS(=O)(=O)C3)C2)cc1 (centres undefined)	0%	0%	-26%	19%	/
Cc1c(C(=O)Nc2ccc(-c3nc4cc(Cl)ccc4o3)cc2)oc2ccccc12	8.9µM*	-2%[12.3 µM]	-11%	15%	15µM*
C/C(=N\NC(=O)c1cc(C)oc1C)c1ccc(C)c([N+](=O)[O-])c1	0%	0%	?	?	/
CCCc1c2ccccc2nc2ccccc12	7.1µM*	-1%	?	-29%	19µM*
CCOC(=O)N1CCN(C(=O)c2ccc(S(=O)(=O)Nc3ccc(C)cc3)cc2)CC1	115%	0%	10µM*	9.2µM*	-1%
CCC(C)NC(=O)c1cc2cc3ccc(OC)cc3nc2s1 (centres undefined)	10µM*	/	?	?	14µM*
S=C(NCc1ccco1)Nc1ccc(Cl)cn1	-8%	1%	?	-26%	/
Oc1ccc(/C=C/c2ccc(/C=C/c3ccc(O)cc3)c(Br)c2)cc1	/	/	/	/	-19%
O=C1Nc2ccc(F)cc2C12Nc1ccccc1-c1nnc(SCc3ccccc3F)nc1O2 (centres undefined)	40%	6%	?	?	10%
COCC1CCCCC1OS(N)(=O)=O (centres undefined)	0%	/	8%	7%	/
CC(=O)c1cccc(N2C(=O)CN(S(C)(=O)=O)CC2(C)C(=O)NC2CCCC2)c1 (centres undefined)	1%	5%	-11%	-18%	/
Cc1ccc(NC(=O)Cn2c(=O)n(CCC(C)C)c(=O)c3cccnc32)cc1C	71%	2%	?	?	5%
COc1ccc(C)cc1S(=O)(=O)NC1CCCCC1C (centres undefined)	209%	-5%	-26%	4%	-1%
COc1ccc(C#Cc2c(-c3ccsc3)oc3ccc(-c4cc(OC)c(OC)c(OC)c4)cc23)cc1	45%	/	-9%	-9%	?
O=C(NCCC1=CCCCC1)c1ccc2c(c1)sc1nc(-c3ccc(F)cc3)cn12	-20%	6%	?	-16%	/
COc1ccccc1CN1CC(C(=O)NCCc2ccccc2Cl)CCC1=O (centres undefined)	-1%	1%	-17%	8%	/
COc1ccc(N(C)S(=O)(=O)c2cccc(C(=O)OCC(=O)Nc3cc(C)ccc3OC)c2)cc1	-2%	/	?	-6%	/
CCCCSCCCNC(=O)c1cn(C)c2ccc(S(=O)(=O)N3CCCCC3)cc2c1=O	-6%	-5%	-17%	-10%	/
Clc1ccc(OCc2nc(-c3ccc(-n4cccc4)cc3)no2)cc1	-6%	1%	-5%	-23%	/
S=C(Nc1ccc(Oc2ccccc2)cc1)NC1CCCC1	-21%	3%	?	-1%	/
CCOP(=O)(OCC)C(O)c1cc(OC)c(OC)c(OC)c1 (centres undefined)	-18%	-2%	-17%	-5%	/
CC1(C)C=Cc2c(cc3occ(-c4ccc5c(c4)OCO5)c(=O)c3c2O)O1	/	-6%[56.1 µM]	-1%	0%	/
Cc1cccn2cc(-c3ccc(S(=O)(=O)N4CCOCC4)cc3)nc12	3.2µM*	0%	16µM*	?	3.9µM*
Cc1ccc(-c2cc(C(=O)NCc3ccccc3Cl)c3ccccc3n2)cc1C	4.5µM*	5%	?	15µM*	27µM*
SMILES	ClpP mod	TDP1 inh	TDP1 cell noCPT	DT40 TDP1 CPT	ClpP inh valid
COc1cc2c(cc1OC)C(COc1ccc3c(C)cc(=O)oc3c1)N(C(=O)c1ccccc1F)CC2 (centres undefined)	91%	3%	21µM*	?	?
CC(=O)Nc1ccc(-c2cc(-c3ccc(NC(C)=O)cc3)nc(-c3ccccc3)n2)cc1	7.9µM*	3%	?	-25%	24µM*
CCOC(=O)c1[nH]c2ccccc2c1NC(=O)c1cc(OCC)c(OCC)c(OCC)c1	45%	0%	?	?	12%
COc1cc(S(=O)(=O)N2CCOCC2)cc(C(=O)c2nccn2C)c1OC	-2%	7%	-2%	-3%	/
O=C(OC(C(=O)NCc1ccco1)c1ccc(Cl)cc1)c1cccs1 (centres undefined)	1%	/	?	?	/
Cc1cccc(CS(=O)(=O)Cc2ccc(C(=O)NCCCN3CCCC3)o2)c1	0%	3%	-10%	-9%	/
COCC(C)NC(=S)Nc1ccccc1[N+](=O)[O-] (centres undefined)	-1%	2%	-8%	-27%	/
O=C(NC1CCCC1)C(c1ccc(F)cc1)N1CCC(O)(c2ccc(Cl)cc2)CC1 (centres undefined)	2%	/	?	?	/
O=C1CCN(Cl)C(=O)N1Cl	0%	/	-7%	-4%	/
COc1cc(-c2nc(-c3ccccc3)c(-c3ccc(F)cc3)[nH]2)cc2c1OCO2	10µM*	8%	?	?	22µM*
O=S(=O)(Nc1cccc(-c2cn3cccnc3n2)c1)c1ccc(Cl)cc1	7.1µM*	-1%	?	?	24µM*
COc1ccc(-c2[nH]c(-c3ccc4c(c3)OCO4)nc2-c2ccccc2)cc1	2.5µM*	9%	?	?	24µM*
Cc1ccc2c(c1)N(CC(=O)NCc1ccccc1Br)C(=O)c1cccnc1O2	-2%	4%	-26%	?	/
O=c1oc2ccccc2cc1-c1nnc(-c2cccc(Br)c2)o1	0.71µM*	5%	-22%	-22%	?
Cc1nc(C)c(C(=O)NCc2ccc(Cl)cc2)o1	0%	3%	?	?	/
COc1cccc(-c2cn3c(n2)sc2cc(C(=O)NC4CCCCC4)ccc23)c1	?	1%	?	?	24µM*
CCC(C)NC(=O)c1cnn2c(C)c3c(nc12)CCCC3 (centres undefined)	10µM*	4%	?	?	22µM*
CCN(CC)C(=O)c1c2c(nc3ccccc13)-c1ccccc1CC2	8.9µM*	1%	?	?	22µM*
Cc1ccc(N2CCN(C(=O)c3c(C)oc4ncnc(N5CCOCC5)c34)CC2)c(C)c1	1%	3%	-27%	?	/
CC(=O)Nc1ccc2nc(-c3ccccc3)cn2c1	3.5µM*	5%	-5%	-2%	22µM*
COc1ccc(NC(=O)CCCN2C(=O)C3C4C=CC(C4)C3C2=O)c(OC)c1 (centres undefined)	3%	4%	-14%	-2%	/
COc1ccc(-n2c(=O)c3c(c4cc(OC)ccc4n3C)n(Cc3cccc(OC)c3)c2=O)cc1	2.5µM*	8%	-16%	-20%	22µM*
COc1cc(C(=O)Nn2c(C)nc3ccccc3c2=O)cc(OC)c1OC	1%	/	-29%	-3%	/
